Records with an inconclusive call do not appear. Where a call stands in place of a potency, no number is given. The source made the active and inactive calls. Calls follow the shape of the dose curve; as a rule, active = well fitted curve in the direction sought with a large enough effect; inconclusive = small, poorly fitted or top-dose-only effect, or another doubt; inactive = no such curve, though single readings can be large; an effect the other way counts as inactive or inconclusive.

Assay [1] concerns the target Aldehyde dehydrogenase, mitochondrial (Homo sapiens) (UniProt P05091). Briefly: qHTS for Inhibitors of the Aldehyde Dehydrogenase Family (ALDH2) Primary screen (AID 2061308). Also: nearly all actives have a fitted effect of over 55% in size.
Assay [2] has as its target Retinaldehyde dehydrogenase 3 (Homo sapiens) (UniProt P47895). Briefly: qHTS for Inhibitors of the Aldehyde Dehydrogenase Family (ALDH1A3) Primary screen (AID 2061315). (In qHTS, concentration-response curves come from the screen itself.)

For `Cc1ccc(C)c(SC2=CS(=O)(=O)c3ccccc32)c1`, the Potency entry in assay [1] and in assay [2] was “inactive” throughout.

Take `O=C(OC/C=C/CSc1nnc(-c2cccc3ccccc23)o1)c1ccc(F)cc1`: the Potency entry in assay [1] and in assay [2] was “inactive” throughout.

For `NC(=O)C1CCN(c2nnc(-c3ccc4c(c3)OCCCO4)s2)CC1`, the Potency entry in assay [1] and in assay [2] was “inactive” throughout.

For the compound `CN(C(=O)c1cccs1)c1cccnc1`, the Potency result in assay [1] and in assay [2] was “inactive” in each case.

With `Cc1ccc(OCCn2c(CCNC(=O)C(C)(C)C)nc3ccccc32)cc1`, the Potency result in assay [1] and in assay [2] was “inactive” throughout.

Regarding `COc1cccc(C2c3c(ncn(-c4ccccc4Br)c3=N)Oc3ccc4ccccc4c32)c1` (configuration not stated), the Potency entry in assay [1] and in assay [2] was “inactive” each time.

Take `CC(=O)Nc1nc(C)c(-c2nc(N3CCCC(O)C3)no2)s1` (configuration not stated): the Potency result in assay [1] and in assay [2] was “inactive” each time.

Take `COc1cccc(-c2ccc3ncnc(NCc4cc(C)cs4)c3c2)c1`: the Potency result in assay [1] and in assay [2] was “inactive” in each case.

Regarding `Cc1cccc(C(=O)NC2CCN(C#N)CC2)c1`, the Potency entry in assay [1] and in assay [2] was “inactive” each time.

Consider `COc1ccc(C2Nc3ccccc3C(=O)N2Cc2cccs2)cc1COc1c(C)cc(NC(C)=O)cc1C` (configuration not stated), for which the Potency result in assay [1] and in assay [2] was “inactive” in each case.

For `CCCCNc1ncc2c(-c3ccc(S(=O)(=O)N4CCOCC4)cc3)nn(C3CCC(O)CC3)c2n1` (configuration not stated), the Potency entry in assay [1] and in assay [2] was “inactive” throughout.

Turning to `Fc1ccc(Nc2nc(-c3ccncc3F)nc3ccccc23)cc1F`, the Potency result in assay [1] and in assay [2] was “inactive” in each case.

`O=C(Nc1nc(-c2ccccc2)cs1)c1cccc(NS(=O)(=O)c2nccs2)c1`: the Potency result in assay [1] and in assay [2] was “inactive” throughout.

As to `COc1ccc(S(=O)(=O)NC2CCN(C#N)CC2)cc1`, the Potency entry in assay [1] and in assay [2] was “inactive” each time.

Regarding `O=S(=O)(Nc1nccs1)c1ccc(NCc2cc(Cl)ccc2O)cc1`, the Potency entry in assay [1] and in assay [2] was “inactive” each time.

Consider `Clc1ccc2ncc(-c3cccc(NC4CCNC4)n3)n2c1` (configuration not stated), for which the Potency entry in assay [1] and in assay [2] was “inactive” throughout.

The values above are taken from PubChem BioAssay (NCATS).
